Assay results taken from the supplement of paper PMC4962491.
± gives the standard deviation of the averaged measurements.

Test system: FaDu
Assay: mitochondrial oxygen consumption rate normalised to cell number, Z score vs plate DMSO wells; higher = higher oxygen consumption (negative = OCR reduction)
Conditions: treatment time 24 h, assay medium: 5 mM glucose, 5 mM pyruvate, 4 mM glutamine
Experimental: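 Secondary screen: FaDu cells were incubated 24 h with the top 130 primary hits at 0.08, 0.4, 2 or 10 uM. Mitochondrial-specific OCR (basal minus antimycin A) was measured on a Seahorse XF96 in medium with 5 mM glucose, 5 mM pyruvate and 4 mM glutamine and normalised to Hoechst cell number. OCR score = (OCR - mean of plate DMSO wells) / SD of plate DMSO wells. Three repeats.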
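Further: compound exposure in DMEM (4 mM L-glutamine, 5 mM glucose), antimycin A injected at 2 µM after the basal reading and its residual OCR subtracted from basal.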

Compound	mitochondrial oxygen consumption rate normalised (0.08 µM)	mitochondrial oxygen consumption rate normalised (0.4 µM)	mitochondrial oxygen consumption rate normalised (2 µM)	mitochondrial oxygen consumption rate normalised (10 µM)
CCN(CC)C(=O)c1cccnc1	0.606 ± 0.97	-0.942 ± 0.098	-1.02 ± 1.1	-1.48 ± 0.69
Cc1cc(=O)[nH]c(=S)[nH]1	-1.18 ± 0.93	-0.337 ± 0.83	-1.08 ± 0.99	0.503 ± 0.66
CN(C)c1ccc2nc3ccc(=[N+](C)C)cc-3sc2c1	0.933 ± 1.1	1.47 ± 0.68	-2.4 ± 1.5	-2.94 ± 3.9
CCCCC(CC)CN1CN(CC(CC)CCCC)CC(C)(N)C1 (stereo not given)	1.53 ± 1.5	0.568 ± 0.56	0.773 ± 1.7	-5.24 ± 1.7
O=[N+]([O-])c1ccc(O)c2ncccc12	0.333 ± 0.4	1.67 ± 1.1	-0.415 ± 1.2	-3.63 ± 2.5
CO[C@H](C(=O)[C@@H](O)[C@@H](C)O)[C@@H]1Cc2cc3cc(O[C@H]4C[C@@H](O[C@@H]5C[C@@H](O)[C@H](O)[C@@H](C)O5)[C@H](O)[C@@H](C)O4)c(C)c(O)c3c(O)c2C(=O)[C@H]1O[C@H]1C[C@@H](O[C@@H]2C[C@@H](O)[C@@H](O[C@@H]3C[C@](C)(O)[C@H](O)[C@@H](C)O3)[C@@H](C)O2)[C@H](O)[C@@H](C)O1	-4.64 ± 1.4	-7.12 ± 0.33	-7.79 ± 0.54	-8.14 ± 0.52
CN1[C@@H]2CC[C@H]1C[C@@H](OC(=O)c1c[nH]c3ccccc13)C2	0.168 ± 1.4	1.48 ± 0.79	-0.138 ± 1.6	-1.06 ± 2.5
COc1cccc2c1C(=O)c1c(O)c3c(c(O)c1C2=O)C[C@@](O)(C(=O)CO)C[C@@H]3O[C@H]1C[C@H](N)[C@@H](O)[C@H](C)O1	-0.0709 ± 0.37	1.4 ± 1	1.18 ± 1.4	1.58 ± 2.4
C[n+]1c2cc(N)ccc2cc2ccc(N)cc21	0.662 ± 0.73	-1.94 ± 0.8	-5.7 ± 0.82	-12.3 ± 0.21
CCCCCCCCCCCCCCCCCCCCCCO	0.402 ± 1.5	0.592 ± 1.3	0.538 ± 0.35	-0.999 ± 1.9
